Source: PubChem BioAssay AID1159580 (chemical genetic matrix, 2015)
Where “and” joins values, the source holds several entries; their conditions need not be identical. Identical values can stand only once. About 2,000 (36%) of roughly 5,500 compounds were called active. Another 18% or so got no clear call; they are omitted. Rule as the data show it: active = normalized growth mostly below about 0.91 (no sharp cut-off); inconclusive = no clear call, values can overlap the other calls; inactive = mostly above about 0.92. The list shows a part of the results.

Assay: chemical genetic growth profiling, strain panel (AID 1159580);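 also: tested at 20 µM; growth read once vehicle control cultures reached saturation at 30 °C; 1 = growth at the plate median or of vehicle wells; lower values mean less growth of the strain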
Conditions: S. cerevisiae deletion strains, growth OD

Measured: normalized growth

Nc1ccc(S(=O)(=O)Nc2ccc(Cl)nn2)cc1
inactive: locus YAL013W, strain DEP1, stronger effect = lower value 1.01 | locus YAL021C, strain ccr4, stronger effect = lower value 0.982 | locus YAL026C, strain drs2, stronger effect = lower value 0.996 | locus YAL030W, strain snc1, stronger effect = lower value 0.985 | locus YBL061C, strain skt5, stronger effect = lower value 0.984 | locus YBR009C, strain hhf1, stronger effect = lower value 0.994 | locus YBR021W, strain FUR4, stronger effect = lower value 0.977 | locus YBR023C, strain chs3, stronger effect = lower value 0.984 | locus YBR171W, strain sec66, stronger effect = lower value 0.976 | locus YBR229C, strain ROT2, stronger effect = lower value 0.995 | locus YBR231C, strain swc5, stronger effect = lower value 0.995 | locus YBR279W, strain paf1, stronger effect = lower value 0.998 | locus YCL011C, strain gbp2, stronger effect = lower value 0.987 | locus YCL016C, strain dcc1, stronger effect = lower value 0.971 | locus YCL029C, strain bik1, stronger effect = lower value 0.996 | locus YCL061C, strain MRC1, stronger effect = lower value 0.984 | locus YCL069W, strain vba3, stronger effect = lower value 0.993 | locus YCR088W, strain abp1, stronger effect = lower value 0.987 | locus YDL005C, strain med2, stronger effect = lower value 0.996 | locus YDL035C, strain GPR1, stronger effect = lower value 1.02 | locus YDL040C, strain nat1, stronger effect = lower value 0.992 | locus YDL074C, strain BRE1, stronger effect = lower value 0.978 | locus YDL101C, strain DUN1, stronger effect = lower value 1.01 | locus YDL134C, strain PPH21, stronger effect = lower value 1.01 | locus YDL185W, strain tfp1, stronger effect = lower value 1.01 | locus YDL192W, strain arf1, stronger effect = lower value 1.01 | locus YDR001C, strain nth1, stronger effect = lower value 0.987 | locus YDR069C, strain doa4, stronger effect = lower value 0.999 | locus YDR101C, strain arx1, stronger effect = lower value 0.961 | locus YDR137W, strain rgp1, stronger effect = lower value 0.996 | locus YDR150W, strain NUM1, stronger effect = lower value 0.999 | locus YDR159W, strain sac3, stronger effect = lower value 1.02 | locus YDR162C, strain NBP2, stronger effect = lower value 1.02 | locus YDR195W, strain ref2 0.968 | locus YDR297W, strain sur2, stronger effect = lower value 0.993 | locus YDR318W, strain mcm21, stronger effect = lower value 1 | locus YDR334W, strain swr1, stronger effect = lower value 0.984 | locus YDR335W, strain msn5, stronger effect = lower value 0.994 | locus YDR388W, stronger effect = lower value 1.01 | locus YDR392W, strain spt3, stronger effect = lower value 0.929 | locus YDR502C, strain sam2, stronger effect = lower value 1 | locus YEL003W, strain gim4, stronger effect = lower value 1 | locus YEL037C, strain rad23, stronger effect = lower value 0.991 | locus YEL061C, strain CIN8 (second series), stronger effect = lower value 0.992 | locus YEL061C, strain CIN8, stronger effect = lower value 1 | locus YER015W, strain faa2, stronger effect = lower value 0.973 | locus YER016W, strain bim1, stronger effect = lower value 1 | locus YER110C, stronger effect = lower value 1.01 | locus YER111C, strain swi4, stronger effect = lower value 0.986 | locus YER155C, strain BEM2 (second series), stronger effect = lower value 1 | locus YER155C, strain BEM2, stronger effect = lower value 0.998 | locus YER167W, strain BCK2, stronger effect = lower value 1.01 | locus YFR010W, strain ubp6, stronger effect = lower value 0.99 | locus YGL078C, strain dbp3, stronger effect = lower value 1 | locus YGL086W, strain mad1, stronger effect = lower value 0.988 | locus YGL167C, strain pmr1, stronger effect = lower value 0.983 | locus YGL173C, strain kem1, stronger effect = lower value 0.99 | locus YGL227W, strain vid30, stronger effect = lower value 0.979 | locus YGL240W, strain doc1, stronger effect = lower value 0.992 | locus YGL248W, strain PDE1, stronger effect = lower value 0.999 | locus YGL253W, strain hxk2, stronger effect = lower value 1 | locus YGR135W, strain pre9, stronger effect = lower value 1.06 | locus YGR252W, strain gcn5, stronger effect = lower value 1.04 | locus YHR013C, strain ard1, stronger effect = lower value 0.965 | locus YHR027C, strain rpn1, stronger effect = lower value 0.995 | locus YHR030C, strain SLT2, stronger effect = lower value 1 and 0.995 | locus YHR079C, strain IRE1 (second series), stronger effect = lower value 1.01 | locus YHR079C, strain IRE1, stronger effect = lower value 0.989 | locus YHR094C, strain hxt1, stronger effect = lower value 1.01 | locus YHR129C, strain ARP1, stronger effect = lower value 1.01 | locus YHR142W, strain chs7, stronger effect = lower value 0.994 | locus YHR200W, strain rpn10, stronger effect = lower value 1 | locus YIL066C, strain RNR3, stronger effect = lower value 0.992 | locus YIL073C, strain SPO22, stronger effect = lower value 1.07 | locus YIL125W, strain kgd1, stronger effect = lower value 0.994 | locus YIR030C, strain dcg1, stronger effect = lower value 1.01 | locus YJL092W, strain hpr5, stronger effect = lower value 0.983 | locus YJL095W, strain BCK1 (second series), stronger effect = lower value 0.988 | locus YJL095W, strain BCK1, stronger effect = lower value 1.01 and 0.984 | locus YJL115W, strain asf1, stronger effect = lower value 0.991 | locus YJL129C, strain trk1, stronger effect = lower value 1.01 | locus YJL134W, strain LCB3, stronger effect = lower value 1.01 | locus YJL154C, strain vps35, stronger effect = lower value 0.986 | locus YJL164C, strain tpk1, stronger effect = lower value 0.985 | locus YJL166W, strain qcr8, stronger effect = lower value 0.984 | locus YJL168C, strain set2, stronger effect = lower value 1 | locus YJL187C, strain SWE1 (second series), stronger effect = lower value 0.992 | locus YJL187C, strain SWE1, stronger effect = lower value 0.986
